Screens (PubChem BioAssay)
D3 ag = D3 dopamine receptor (human) agonism. 410,000 compounds, 0.58% hits. P35462. max activation, %. D3R DiscoveRx beta-arrestin cells, luminescence, 90 min. AID 652048; in the data active = max activation above about 30%; note: 0% is about no effect
Target sequence (P35462 whole entry, looked up): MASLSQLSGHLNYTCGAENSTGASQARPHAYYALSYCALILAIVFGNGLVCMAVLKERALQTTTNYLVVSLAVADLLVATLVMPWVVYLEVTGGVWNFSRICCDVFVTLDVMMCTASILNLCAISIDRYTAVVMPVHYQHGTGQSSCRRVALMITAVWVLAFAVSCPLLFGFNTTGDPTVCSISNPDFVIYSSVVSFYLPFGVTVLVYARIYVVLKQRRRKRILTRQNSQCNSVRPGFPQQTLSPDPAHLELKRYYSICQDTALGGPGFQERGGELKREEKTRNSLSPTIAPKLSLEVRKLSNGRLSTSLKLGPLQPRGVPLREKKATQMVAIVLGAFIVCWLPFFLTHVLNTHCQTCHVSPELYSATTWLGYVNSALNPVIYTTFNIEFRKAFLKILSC
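Cells at 1500/well, incubated overnight, then treated with pinned compounds (dopamine as control) for 90 min at 37 degrees C. DiscoveRx reagent added for 30 - 60 minutes at room temperature; luminescence read.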
ATXN viability = cell viability loss in ATXN counter-screen; S2 cells (HEK-293 line with an ATXN2-luciferase reporter) viability, CellTiter-Fluor protease fluorescence, 24 h; Potency, µM (titrated, usually from 56.7 µM), usual class: cytotoxic; 400,000 compounds, 0.49% hits; AID 651635; note: potency is the fitted concentration of half-maximal effect; nearly all actives have a fitted effect of over 40% in size
D3 antag = blocks the human D3 dopamine receptor; P35462; D3R cells, DiscoveRx beta-arrestin luminescence, antagonist mode; hits give low values; max response, negative = inhibition, %; 360,000 compounds, 2.5% hits; AID 652054; in the data active = max response below about -50%; inconclusive = no clear call, values can overlap the other calls; note: % is set by controls: 0 for no effect and ±100 for the full control effect
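Cells plated overnight at 1500 cells/well, then exposed to library compounds with dopamine controls for 90 minutes at 37 degrees C. DiscoveRx reagent added for 30–60 minutes at room temperature; luminescence read, quantitative HTS format.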
Integrin act MD = activates integrin-mediated alleviation for muscular dystrophy. 350,000 compounds, 0.064% hits. Potency, µM (titrated, usually from 38.3 µM), without a hit: at the highest dose activation, most hits filed as activators. AID 624291. alpha7betagal myoblasts, beta-gal FDG fluorescence, 48 h;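 note: potency is the fitted concentration of half-maximal effect; 100% = response of the positive control SU9516; nearly all actives have a fitted effect of over 60% in size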
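alpha7betagal+/- myoblasts (passage 13, 250/well) treated 48 h at 37C with compounds at 1:260 dilution of DMSO stock. Lysed, then beta-galactosidase activity read as FDG fluorescence (ex 480/em 540) after 30 min, with pre-read for autofluorescence.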
IL1B secr inh = blocks inflammasome-driven IL-1 beta release | THP-1 LPS/ATP IL-1B secretion, AlphaLISA, 16 h; hits give low values | activity change, % at 57.5 µM | 360,000 compounds, 4.7% hits | AID 743279; in the data active = activity change below about -50%; inconclusive = mostly about -30% to -49%; note: % is set by controls: 0 for no effect and ±100 for the full control effect
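THP-1 cells pretreated 1 hr with compounds (up to 57.5 uM final), then stimulated with LPS (250 ng/mL final) plus ATP (1.25 mM final); secreted IL-1B measured by AlphaLISA after 16 hr, decreased signal indicating inhibition.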
ATXN2 expr inh = inhibitors of ATXN2 expression; HEK-293 ATXN2-luciferase reporter, luminescence, 24 h; Potency, µM (doses to about 57 µM), inactives show top-dose activity change, negative = inhibition, hits mostly inhibitors; 360,000 compounds, 0.72% hits; note: potency is the fitted concentration of half-maximal effect; % is set by controls: 0 for no effect and ±100 for the full control effect; nearly all actives have a fitted effect of over 55% in size
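ATXN2-luciferase reporter cells (luciferase flanked by upstream and downstream ATXN2 gene portions) were treated 24 h at 37 °C with compounds at up to 57 uM. SteadyGlo luminescence gave expression; GF-AFC fluorescence gave viability.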
The depositor's hits bear a star; i = inactive; ? = inconclusive; / = no result shown. Shown are actives, neighbours in structure and some others; about 7% of the full set was active somewhere. Unless noted, calls come from the whole dose curve; as a rule, active = well fitted curve in the direction sought with a large enough effect; inconclusive = small, poorly fitted or top-dose-only effect, or another doubt; inactive = no such curve, though single readings can be large; an effect the other way counts as inactive or inconclusive.

SMILES	D3 ag	ATXN viability	D3 antag	Integrin act MD	IL1B secr inh	ATXN2 expr inh
N#CC1C=Cc2c(ccc3ccccc23)N1C(=O)c1ccccc1 (stereo not given)	1.5	?	5.2	-29.6%	-66.2*	?
O=C(NCCc1ccc(Cl)cc1)c1ccc2c(c1)N(Cc1ccc(F)cc1Cl)C(=O)CS2	2.8	/	/	/	/	0.0%
CC1(c2ccccc2Cl)NC(=O)N(CC(=O)Nc2ccc3c(c2)OCO3)C1=O (stereo not given)	2.3	i	-71.4*	?	-9.9	-16.7%
Cc1cccc(Nc2nc(NCC3CCCO3)nc(N)c2[N+](=O)[O-])c1 (stereo not given)	8.8	i	-0.3	-12.0%	15.2	-15.2%
O=C(COc1ccc(S(=O)(=O)N2CCCCC2)cc1)NCc1cccnc1	35.8*	i	13.4	-2.0%	31.7	7.0%
CCO[C@H]1OC(C(=O)NCc2ccccc2)=C[C@@H](c2ccc(C(F)(F)F)cc2)[C@@H]1CCCO	4.9	?	-1.3	-23.4%	?	?
CCn1nc(NS(=O)(=O)c2ccccc2)c2cc3ccc(C)cc3nc21	-4.6	i	-63.1*	36.8%	-6.1	/
COc1cc(C2CC(=O)N(c3ccc(C)cc3)C(=O)C2)cc(OC)c1OC	5.9	?	-8.5	-22.8%	36.4	-12.9%
CCCCNc1c(-c2cccc(-c3cc(C(C)=O)cs3)c2)nc2ccc(C)cn12	12.6	15.8µM*	80.8	-46.0%	-103.0*	?
Cc1ccccc1CNC(=O)C1CCCN(c2nnc(C)c3c(C)n(-c4ccccc4)nc23)C1 (stereo not given)	-2.6	31.6µM*	-27.3	-23.8%	?	20µM*
COc1ccc(C(=O)c2sc(Nc3ccccc3)nc2C)cc1	7.9	/	2.7	0.7%	-70.1*	8.1%
COc1cc(C#N)c(NS(=O)(=O)c2ccc3[nH]c(=O)sc3c2)cc1OC	2.8	i	-6.9	?	26.8	12.2%
O=C(Nc1cc(Br)ccc1O)C1CC(c2ccccc2Cl)=NO1 (stereo not given)	-5.5	i	-10.0	12.6µM*	-4.1	4.7%
O=C(COc1ccc(Cl)cc1)NCC(=O)N/N=C/c1cccs1	1.3	i	-7.6	16.3%	7.3	/
CCCC(=O)OCCNc1cc(Sc2nc3ccccc3[nH]2)c2nonc2c1[N+](=O)[O-]	-16.0	?	-82.8*	-58.3%	-103.9*	?
COc1cc(SC#N)ccc1N=Cc1c(C)[nH]n(-c2ccc(C)c(C)c2)c1=O	13.2	12.6µM*	-22.9	-61.4%	-97.8*	11.2µM*
COc1cccc(NC(=O)CN(C)C(=O)c2c(C)nn(Cc3ccc(C)cc3)c2Cl)c1	3.5	i	6.2	-13.5%	-0.9	3.4%
Cc1cccc(CN2CCN(C3CN(C4CCCC4)S(=O)(=O)C3)CC2)c1 (stereo not given)	-10.8	i	?	/	-21.8	0.0%
O=C(c1cccnc1)N1CCN(Cc2cccc(Br)c2)CC1	-20.4	i	-27.0	16.2%	?	6.0%
COc1cc2cc(C(=O)N(C)C3CCS(=O)(=O)C3)[nH]c2cc1OC (stereo not given)	-6.4	i	4.8	12.4%	2.6	6.8%
CCCCN(C)C(=O)C1CCC(CNS(=O)(=O)c2ccc3c(c2)CC(C)N3C(C)=O)CC1 (stereo not given)	2.3	i	20.3	-11.9%	16.7	-6.7%
Cc1ccc(/C=C2\SC(=S)N(CC3CCCO3)C2=O)o1 (stereo not given)	3.6	?	-17.3	-8.1%	-96.4*	-21.1%
O=C(CN1C(=O)S/C(=C\c2ccccc2)C1=O)NNC(=O)c1ccccc1O	9.4	i	5.1	24.1%	0.9	-16.2%
CCN1C(=O)[C@H]2[C@@H](c3ccc(C)cc3)N3C(=O)N(c4cccc(Cl)c4)C(=O)[C@@]3(CC(C)C)[C@H]2C1=O	9.6	i	-22.2	23.3%	-3.6	-19.3%
CN(c1ccc(O)cc1)S(=O)(=O)c1ccc2ccccc2c1	-13.3	i	-3.4	0.0%	-62.2*	-9.0%
O=C(OCc1ccccc1)c1cccc(-c2nnc(-c3ccccc3)o2)c1	37.9*	i	25.2	8.9%	-1.7	-16.7%
